Test results reported in PubChem BioAssay (NCATS).
Records with an inconclusive call do not appear. Activity calls are given as the source filed them. Calls come from the whole dose curve; as a rule, active = well fitted inhibition curve with a large enough effect in the repeat runs; inconclusive = weak or mixed curves; inactive = no such curve, though single readings can be large or run the other way.

Each compound was assayed against Cytochrome P450 2C9 (Homo sapiens) (UniProt P11712) (assay: Cytochrome P450 family 2 subfamily C member 9 (CYP2C9) small molecule antagonists: luciferase biochemical (cell-free) qHTS assay (AID 1645842; note: nearly all actives have a fitted effect of over 55% in size)). Settings: P450-Glo CYP2C9 enzyme assay, luciferin luminescence; series mostly up to 57.4 µM; activity change, negative = inhibition: at the top concentration.
Method in brief: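 P450-Glo CYP2C9 system: proluciferin substrate with enzyme in mix containing 0.4% BSA, 10 min at room temperature, then NADPH regeneration solution added and incubated 1 h at 37C. Detection reagent stopped reaction; luminescence read after 20 min as RLU.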
% is set by controls: 0 for no effect and ±100 for the full control effect; potency is the fitted concentration of half-maximal effect.

Chain of Cytochrome P450 2C9 (Homo sapiens) (P11712 whole entry, looked up): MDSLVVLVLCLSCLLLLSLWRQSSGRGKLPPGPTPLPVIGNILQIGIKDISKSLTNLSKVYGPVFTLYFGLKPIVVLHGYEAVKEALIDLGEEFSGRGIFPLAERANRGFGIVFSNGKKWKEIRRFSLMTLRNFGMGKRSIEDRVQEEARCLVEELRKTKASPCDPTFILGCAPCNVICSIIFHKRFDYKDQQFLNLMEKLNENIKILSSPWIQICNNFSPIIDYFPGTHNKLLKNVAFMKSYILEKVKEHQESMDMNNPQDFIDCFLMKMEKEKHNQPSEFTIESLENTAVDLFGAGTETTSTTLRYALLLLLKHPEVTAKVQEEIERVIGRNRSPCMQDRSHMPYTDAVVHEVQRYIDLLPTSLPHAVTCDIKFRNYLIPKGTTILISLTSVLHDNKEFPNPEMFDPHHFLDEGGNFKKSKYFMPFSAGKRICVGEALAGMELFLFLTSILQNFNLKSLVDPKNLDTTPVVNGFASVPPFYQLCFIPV

| Structure (SMILES) | activity change, negative = inhibition | Potency |
| --- | --- | --- |
| COc1cc(C(=O)NC2CCCNC2)cc(OC)c1OC (configuration not stated) | 4.27% (inactive) | – |
| CC(=O)N(c1onc(C)c1C)S(=O)(=O)c1ccc(N)cc1 | 46.5% (inactive) | – |
| C[C@@H]1C[C@H]2[C@@H]3CCC4=CC(=O)C=C[C@]4(C)[C@@]3(F)[C@@H](O)C[C@]2(C)[C@@]1(O)C(=O)COC(=O)c1ccncc1 | – | 2450 nM (active) |
| CN(C)CCN1CCN(c2cccc(Cl)c2)C1=O | 0.969% (inactive) | – |
| CCCCCCCCCCCCCCCCCCN(C)C | 10.8% (inactive) | – |
| O=C(CCCl)NCc1ccccc1 | 13.9% (inactive) | – |
| Nc1ncnc2c1ncn2Cc1c(F)cccc1Cl | 8.08% (inactive) | – |
| O=C(O)C(=O)Nc1cccc(-c2nn[nH]n2)c1 | 1.48% (inactive) | – |
| CC1CC(=O)NN=C1c1ccc(NCC(C)(C)NCC(O)COc2cc(Cl)ccc2C#N)cc1 (configuration not stated) | – | 977 nM (active) |
| O=C(Nc1ccc(Cl)cc1)Nc1ccc(Cl)c(C(F)(F)F)c1 | – | 11000 nM (active) |
| COC(=O)CCCCC(CCSS/C(CCO)=C(\C)N(C=O)Cc1cnc(C)nc1N)SC(C)=O (configuration not stated) | -8.25% (inactive) | – |
| CCN1CCN(C(=O)N[C@@H](C(=O)N[C@@H]2C(=O)N3[C@@H]2SC(C)(C)[C@H]3C(=O)O)c2ccccc2)C(=O)C1=O | -2.18% (inactive) | – |
| N#Cc1cc(NC(=O)C(=O)O)c(Cl)c(NC(=O)C(=O)O)c1 | 11.6% (inactive) | – |
| CNC(=O)c1c(I)c(NC(C)=O)c(I)c(C(=O)O)c1I | 10.2% (inactive) | – |
| O=C(CO)[C@@H](O)[C@H](O)[C@@H](O)CO | 11.9% (inactive) | – |
| CN(CC1(C)CCCO1)S(=O)(=O)c1ccc(Cl)c(S(N)(=O)=O)c1 (configuration not stated) | 28.9% (inactive) | – |
| CC(=O)Nc1c(I)c(NC(C)=O)c(I)c(C(=O)O)c1I | 5.9% (inactive) | – |
